These results are taken from the supplement of paper PMC10382584, “Macrocyclization of linear molecules by deep learning to facilitate macrocyclic drug candidates discovery” (Nature Communications, 2023).

Sequence of UniProt Q9UM73 (Q9UM73 whole entry C1156Y, looked up): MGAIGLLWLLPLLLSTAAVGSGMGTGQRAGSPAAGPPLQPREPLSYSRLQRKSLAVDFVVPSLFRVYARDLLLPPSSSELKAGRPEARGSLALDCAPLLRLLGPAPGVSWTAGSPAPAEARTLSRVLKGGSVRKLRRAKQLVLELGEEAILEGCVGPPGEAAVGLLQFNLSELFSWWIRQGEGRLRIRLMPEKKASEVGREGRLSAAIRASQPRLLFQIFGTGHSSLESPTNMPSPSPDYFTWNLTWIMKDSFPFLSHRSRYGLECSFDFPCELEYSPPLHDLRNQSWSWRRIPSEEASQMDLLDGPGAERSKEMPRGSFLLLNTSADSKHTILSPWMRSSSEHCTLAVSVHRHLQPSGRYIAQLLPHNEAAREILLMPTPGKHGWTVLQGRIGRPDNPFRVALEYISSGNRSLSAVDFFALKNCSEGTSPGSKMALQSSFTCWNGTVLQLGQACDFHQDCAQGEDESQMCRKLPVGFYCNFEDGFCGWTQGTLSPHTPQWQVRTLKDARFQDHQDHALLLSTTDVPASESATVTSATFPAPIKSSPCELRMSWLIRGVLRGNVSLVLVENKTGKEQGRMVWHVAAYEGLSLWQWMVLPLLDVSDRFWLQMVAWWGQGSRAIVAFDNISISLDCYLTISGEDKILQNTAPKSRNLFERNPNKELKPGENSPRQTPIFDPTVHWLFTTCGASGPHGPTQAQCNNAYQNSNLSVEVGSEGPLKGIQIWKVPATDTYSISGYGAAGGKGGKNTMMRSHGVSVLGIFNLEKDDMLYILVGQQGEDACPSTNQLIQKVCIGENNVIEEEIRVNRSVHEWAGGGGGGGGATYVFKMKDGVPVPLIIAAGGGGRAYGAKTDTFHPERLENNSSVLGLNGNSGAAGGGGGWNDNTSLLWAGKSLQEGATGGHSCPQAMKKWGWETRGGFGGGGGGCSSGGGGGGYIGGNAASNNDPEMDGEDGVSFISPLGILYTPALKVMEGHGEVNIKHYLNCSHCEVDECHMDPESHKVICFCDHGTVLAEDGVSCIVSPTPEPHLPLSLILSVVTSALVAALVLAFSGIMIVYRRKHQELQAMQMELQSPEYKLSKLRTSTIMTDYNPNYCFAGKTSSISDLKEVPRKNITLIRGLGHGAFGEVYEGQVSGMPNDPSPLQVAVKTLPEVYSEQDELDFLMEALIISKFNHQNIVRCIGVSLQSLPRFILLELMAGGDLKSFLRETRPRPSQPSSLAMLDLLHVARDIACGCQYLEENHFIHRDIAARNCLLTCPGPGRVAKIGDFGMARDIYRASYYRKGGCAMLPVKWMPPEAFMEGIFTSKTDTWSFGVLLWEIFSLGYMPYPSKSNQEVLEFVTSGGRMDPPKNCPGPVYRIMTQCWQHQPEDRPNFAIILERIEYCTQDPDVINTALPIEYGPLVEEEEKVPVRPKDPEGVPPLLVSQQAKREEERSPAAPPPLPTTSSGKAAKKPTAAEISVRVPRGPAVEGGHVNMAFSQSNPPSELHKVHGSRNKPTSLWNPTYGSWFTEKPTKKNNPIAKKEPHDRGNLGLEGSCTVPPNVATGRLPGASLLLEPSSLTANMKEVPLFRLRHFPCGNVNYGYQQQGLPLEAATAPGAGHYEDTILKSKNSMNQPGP
Sequence of UniProt Q59H18 (Q59H18 whole entry): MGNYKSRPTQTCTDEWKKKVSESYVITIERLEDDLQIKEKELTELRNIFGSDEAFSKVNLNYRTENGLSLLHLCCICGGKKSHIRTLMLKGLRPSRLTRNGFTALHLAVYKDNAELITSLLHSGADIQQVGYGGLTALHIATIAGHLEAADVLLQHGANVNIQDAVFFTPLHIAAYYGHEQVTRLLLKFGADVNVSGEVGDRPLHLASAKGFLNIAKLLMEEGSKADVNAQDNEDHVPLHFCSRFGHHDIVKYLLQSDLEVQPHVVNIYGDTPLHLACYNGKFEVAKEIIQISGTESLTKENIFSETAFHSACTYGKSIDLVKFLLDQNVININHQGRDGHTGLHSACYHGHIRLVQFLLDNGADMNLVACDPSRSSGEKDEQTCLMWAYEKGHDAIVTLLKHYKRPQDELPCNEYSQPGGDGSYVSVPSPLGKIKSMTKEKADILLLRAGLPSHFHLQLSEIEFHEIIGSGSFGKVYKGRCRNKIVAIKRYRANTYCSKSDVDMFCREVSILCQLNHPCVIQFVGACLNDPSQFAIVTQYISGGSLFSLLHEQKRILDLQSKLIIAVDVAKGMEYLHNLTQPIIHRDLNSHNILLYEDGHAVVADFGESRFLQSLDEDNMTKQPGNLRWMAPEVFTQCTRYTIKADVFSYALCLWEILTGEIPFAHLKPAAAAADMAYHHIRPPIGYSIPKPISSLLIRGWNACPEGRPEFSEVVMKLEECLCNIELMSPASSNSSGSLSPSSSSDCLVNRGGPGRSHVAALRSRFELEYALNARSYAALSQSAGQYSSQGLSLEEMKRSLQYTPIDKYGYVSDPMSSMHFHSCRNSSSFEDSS
Sequence of UniProt Q9NRP7 (Q9NRP7 whole entry): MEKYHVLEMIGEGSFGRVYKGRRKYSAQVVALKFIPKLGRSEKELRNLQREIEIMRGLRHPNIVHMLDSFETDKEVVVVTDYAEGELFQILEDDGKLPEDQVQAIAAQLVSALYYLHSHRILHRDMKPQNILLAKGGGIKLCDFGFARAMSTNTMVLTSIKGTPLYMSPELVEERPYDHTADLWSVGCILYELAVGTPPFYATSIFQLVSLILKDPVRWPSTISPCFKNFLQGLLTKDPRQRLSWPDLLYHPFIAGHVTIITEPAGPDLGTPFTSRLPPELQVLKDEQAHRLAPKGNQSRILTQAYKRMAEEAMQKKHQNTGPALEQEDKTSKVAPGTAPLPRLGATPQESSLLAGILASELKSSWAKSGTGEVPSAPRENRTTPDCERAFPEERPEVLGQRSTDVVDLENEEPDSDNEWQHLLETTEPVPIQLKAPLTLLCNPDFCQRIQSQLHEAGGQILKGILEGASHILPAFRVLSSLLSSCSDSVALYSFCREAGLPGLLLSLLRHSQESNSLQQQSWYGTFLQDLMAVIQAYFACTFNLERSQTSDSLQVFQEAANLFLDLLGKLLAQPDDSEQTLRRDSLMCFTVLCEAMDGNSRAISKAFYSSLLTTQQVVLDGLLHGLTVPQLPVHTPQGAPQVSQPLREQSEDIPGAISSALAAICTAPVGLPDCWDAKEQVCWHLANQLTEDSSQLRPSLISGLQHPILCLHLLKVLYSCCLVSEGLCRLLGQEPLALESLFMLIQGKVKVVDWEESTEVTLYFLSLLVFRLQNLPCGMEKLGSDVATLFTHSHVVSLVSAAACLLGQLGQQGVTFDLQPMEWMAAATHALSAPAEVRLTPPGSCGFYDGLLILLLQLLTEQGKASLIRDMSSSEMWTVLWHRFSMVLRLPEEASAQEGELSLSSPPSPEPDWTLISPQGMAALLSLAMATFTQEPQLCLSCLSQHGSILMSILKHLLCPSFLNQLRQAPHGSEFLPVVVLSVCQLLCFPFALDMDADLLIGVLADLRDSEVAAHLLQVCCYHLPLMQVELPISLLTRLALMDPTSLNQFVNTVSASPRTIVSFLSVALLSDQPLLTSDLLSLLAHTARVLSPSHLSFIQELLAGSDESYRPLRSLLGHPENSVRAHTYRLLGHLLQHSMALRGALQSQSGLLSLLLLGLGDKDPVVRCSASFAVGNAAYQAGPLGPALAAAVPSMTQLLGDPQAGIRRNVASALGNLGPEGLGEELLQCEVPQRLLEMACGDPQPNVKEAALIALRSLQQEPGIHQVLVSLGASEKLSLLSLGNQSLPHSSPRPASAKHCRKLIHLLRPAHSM
Sequence of UniProt Q9NSY1 (Q9NSY1 whole entry, looked up): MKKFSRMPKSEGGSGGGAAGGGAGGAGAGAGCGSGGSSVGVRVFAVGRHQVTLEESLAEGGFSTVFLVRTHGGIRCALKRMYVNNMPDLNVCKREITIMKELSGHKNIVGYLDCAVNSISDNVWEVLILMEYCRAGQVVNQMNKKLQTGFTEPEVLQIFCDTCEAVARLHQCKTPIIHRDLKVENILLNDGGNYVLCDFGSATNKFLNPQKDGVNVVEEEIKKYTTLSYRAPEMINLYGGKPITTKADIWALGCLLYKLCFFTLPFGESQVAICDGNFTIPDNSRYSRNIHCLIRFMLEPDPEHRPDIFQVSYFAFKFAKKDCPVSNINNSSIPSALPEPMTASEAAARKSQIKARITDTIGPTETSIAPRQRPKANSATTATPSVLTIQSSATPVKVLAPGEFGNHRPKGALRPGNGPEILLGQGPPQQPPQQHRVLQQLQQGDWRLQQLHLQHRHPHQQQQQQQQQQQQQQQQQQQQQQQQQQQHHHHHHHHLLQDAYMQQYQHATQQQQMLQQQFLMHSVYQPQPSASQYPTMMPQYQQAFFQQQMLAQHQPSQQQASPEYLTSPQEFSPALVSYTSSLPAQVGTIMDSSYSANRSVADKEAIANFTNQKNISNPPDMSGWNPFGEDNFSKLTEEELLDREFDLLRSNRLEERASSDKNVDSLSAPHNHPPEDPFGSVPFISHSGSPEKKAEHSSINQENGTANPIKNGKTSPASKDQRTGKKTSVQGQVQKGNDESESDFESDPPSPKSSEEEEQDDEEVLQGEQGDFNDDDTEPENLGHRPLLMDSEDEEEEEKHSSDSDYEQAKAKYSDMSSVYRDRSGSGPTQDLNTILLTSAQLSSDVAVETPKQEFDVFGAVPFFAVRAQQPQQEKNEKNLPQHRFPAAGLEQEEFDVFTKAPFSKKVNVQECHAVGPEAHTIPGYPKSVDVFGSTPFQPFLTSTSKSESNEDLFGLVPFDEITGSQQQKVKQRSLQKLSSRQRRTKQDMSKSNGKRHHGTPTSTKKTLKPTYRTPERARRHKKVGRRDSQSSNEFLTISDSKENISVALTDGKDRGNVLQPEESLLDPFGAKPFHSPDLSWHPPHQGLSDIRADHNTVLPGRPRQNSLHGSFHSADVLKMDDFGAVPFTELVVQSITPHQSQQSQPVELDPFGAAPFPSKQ

Compound in the experiment: Cc1cnc(Nc2ccc(OCCN3CCCC3)cc2)nc1Nc1cccc(S(=O)(=O)NC(C)(C)C)c1 [Fedratinib]
In words: percent of DMSO control binding (KINOMEscan); higher = weaker binding / less inhibition; extreme values may be limits of the assay. As to conditions: concentration: 100 nM.
As to PFCDPK1(P.falciparum), the “percent of DMSO control binding” value turned out to be 100%.

As for PKN2 (UniProt Q16513), the “percent of DMSO control binding” value was determined as 100%. For “RSK1(Kin.Dom.1-N-terminal) (UniProt Q15418)” the value was 89%. For MUSK (UniProt O15146) the value was 96%. Then BIKE (UniProt Q9NSY1), with 7.4%; and VRK2 (UniProt Q86Y07), with 63%; and EPHB1 (UniProt P54762), with 100%.

For the target CDKL2 (UniProt Q92772), the “percent of DMSO control binding” value was found to be 100%. For DDR1 (UniProt Q08345) the value was 100%; for EGFR(T790M) (UniProt P00533), 100%; for PRKCQ (UniProt Q04759), 100%. For GCN2(Kin.Dom.2,S808G) the value was 61%; for PKNB(M.tuberculosis), 61%. For DCAMKL2 (UniProt Q8N568) the value was 97%; for TNNI3K (UniProt Q59H18), 97%; for MAP3K15 (UniProt Q6ZN16), 61%. For RSK3(Kin.Dom.1-N-terminal), the “percent of DMSO control binding” value was 100%. As to PIP5K1C (UniProt O60331), the “percent of DMSO control binding” value was 100%. For “TYK2(JH1domain-catalytic) (UniProt P29597)” the value was 8.8%; for EGFR(G719S) (UniProt P00533), 99%; for MAP3K3 (UniProt Q99759), 78%. For LRRK2(G2019S) (UniProt Q5S007) the value was 76%. Then LKB1 (UniProt Q15831), with 40%; and SgK110 (UniProt P0C264), with 100%; and PIK3CD (UniProt O00329), with 75%. With ALK(C1156Y) (UniProt Q9UM73), the “percent of DMSO control binding” value was 57%. Then BTK (UniProt Q06187), with 87%; and ERBB2 (UniProt P04626), with 73%.

In the case of CTK (UniProt P42679), the “percent of DMSO control binding” value amounted to 74%. As to EPHB4 (UniProt P54760), the “percent of DMSO control binding” value was 100%. For the target WEE2 (UniProt P0C1S8), the “percent of DMSO control binding” value worked out at 100%.

Take MYLK2 (UniProt Q9H1R3): the “percent of DMSO control binding” value was 100%. As to STK36 (UniProt Q9NRP7), the “percent of DMSO control binding” value is 100%. For MLK2 (UniProt Q02779), the “percent of DMSO control binding” value came to 78%. For MLK1 (UniProt P80192) the value was 96%; for MET(M1250T) (UniProt P08581), 94%. For PIP5K1A (UniProt Q99755) the value was 17%.
